Assay results published in PubChem BioAssay AID1159580 (chemical genetic matrix, 2015).
About 2,000 (36%) of roughly 5,500 compounds were called active. About 18% were inconclusive and are not listed. No stated cut-off is given here; in the data, active means normalized growth mostly below about 0.91 (no sharp cut-off); inconclusive means no clear call, values can overlap the other calls; inactive means mostly above about 0.92. This is one part of the list.

Assay: chemical genetic growth profiling, strain panel (AID 1159580);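 further: tested at 20 µM; growth read once vehicle control cultures reached saturation at 30 °C; 1 = growth at the plate median or of vehicle wells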
Conditions: growth OD

Measured: normalized growth

CC(=O)OCC(OC(C)=O)C(OC(C)=O)C(OC(C)=O)C(OC(C)=O)C(COC(C)=O)OC(C)=O (stereo not given)
inactive: S. cerevisiae deletion strains, locus YAL021C, strain ccr4, stronger effect = lower value 0.998 | S. cerevisiae deletion strains, locus YAL026C, strain drs2, stronger effect = lower value 0.993 | S. cerevisiae deletion strains, locus YAL030W, strain snc1, stronger effect = lower value 0.994 | S. cerevisiae deletion strains, locus YBL061C, strain skt5, stronger effect = lower value 0.985 | S. cerevisiae deletion strains, locus YBR009C, strain hhf1, stronger effect = lower value 0.994 | S. cerevisiae deletion strains, locus YBR021W, strain FUR4, stronger effect = lower value 1.01 | S. cerevisiae deletion strains, locus YBR023C, strain chs3, stronger effect = lower value 0.99 | S. cerevisiae deletion strains, locus YBR171W, strain sec66, stronger effect = lower value 0.985 | S. cerevisiae deletion strains, locus YBR229C, strain ROT2, stronger effect = lower value 0.996 | S. cerevisiae deletion strains, locus YBR231C, strain swc5, stronger effect = lower value 0.989 | S. cerevisiae deletion strains, locus YBR279W, strain paf1, stronger effect = lower value 0.994 | S. cerevisiae deletion strains, locus YCL011C, strain gbp2, stronger effect = lower value 0.996 | S. cerevisiae deletion strains, locus YCL016C, strain dcc1, stronger effect = lower value 0.994 | S. cerevisiae deletion strains, locus YCL029C, strain bik1, stronger effect = lower value 0.984 | S. cerevisiae deletion strains, locus YCL061C, strain MRC1, stronger effect = lower value 0.992 | S. cerevisiae deletion strains, locus YCL069W, strain vba3, stronger effect = lower value 0.999 | S. cerevisiae deletion strains, locus YCR088W, strain abp1, stronger effect = lower value 0.991 | S. cerevisiae deletion strains, locus YDL005C, strain med2, stronger effect = lower value 0.989 | S. cerevisiae deletion strains, locus YDL035C, strain GPR1, stronger effect = lower value 1.07 | S. cerevisiae deletion strains, locus YDL040C, strain nat1, stronger effect = lower value 0.98 | S. cerevisiae deletion strains, locus YDL074C, strain BRE1, stronger effect = lower value 1.09 | S. cerevisiae deletion strains, locus YDL101C, strain DUN1, stronger effect = lower value 1 | S. cerevisiae deletion strains, locus YDL185W, strain tfp1, stronger effect = lower value 0.991 | S. cerevisiae deletion strains, locus YDL192W, strain arf1, stronger effect = lower value 1.02 | S. cerevisiae deletion strains, locus YDR001C, strain nth1, stronger effect = lower value 0.99 | S. cerevisiae deletion strains, locus YDR069C, strain doa4, stronger effect = lower value 0.986 | S. cerevisiae deletion strains, locus YDR101C, strain arx1, stronger effect = lower value 1.01 | S. cerevisiae deletion strains, locus YDR137W, strain rgp1, stronger effect = lower value 1.01 | S. cerevisiae deletion strains, locus YDR150W, strain NUM1, stronger effect = lower value 1.01 | S. cerevisiae deletion strains, locus YDR159W, strain sac3, stronger effect = lower value 0.979 | S. cerevisiae deletion strains, locus YDR162C, strain NBP2, stronger effect = lower value 1.03 | S. cerevisiae deletion strains, locus YDR195W, strain ref2 0.943 | S. cerevisiae deletion strains, locus YDR297W, strain sur2, stronger effect = lower value 0.992 | S. cerevisiae deletion strains, locus YDR318W, strain mcm21, stronger effect = lower value 0.999 | S. cerevisiae deletion strains, locus YDR334W, strain swr1, stronger effect = lower value 0.983 | S. cerevisiae deletion strains, locus YDR335W, strain msn5, stronger effect = lower value 0.986 | S. cerevisiae deletion strains, locus YDR388W, stronger effect = lower value 0.983 | S. cerevisiae deletion strains, locus YDR392W, strain spt3, stronger effect = lower value 0.99 | S. cerevisiae deletion strains, locus YDR502C, strain sam2, stronger effect = lower value 0.998 | S. cerevisiae deletion strains, locus YEL003W, strain gim4, stronger effect = lower value 0.993 | S. cerevisiae deletion strains, locus YEL037C, strain rad23, stronger effect = lower value 0.989 | S. cerevisiae deletion strains, locus YEL061C, strain CIN8 (second series), stronger effect = lower value 0.979 | S. cerevisiae deletion strains, locus YER015W, strain faa2, stronger effect = lower value 0.992 | S. cerevisiae deletion strains, locus YER016W, strain bim1, stronger effect = lower value 0.988 | S. cerevisiae deletion strains, locus YER110C, stronger effect = lower value 0.963 | S. cerevisiae deletion strains, locus YER111C, strain swi4, stronger effect = lower value 0.985 | S. cerevisiae deletion strains, locus YER155C, strain BEM2 (second series), stronger effect = lower value 0.981 | S. cerevisiae deletion strains, locus YER155C, strain BEM2, stronger effect = lower value 0.972 | S. cerevisiae deletion strains, locus YER167W, strain BCK2, stronger effect = lower value 1.01 | S. cerevisiae deletion strains, locus YFR010W, strain ubp6, stronger effect = lower value 0.989 | S. cerevisiae deletion strains, locus YGL078C, strain dbp3, stronger effect = lower value 0.976 | S. cerevisiae deletion strains, locus YGL086W, strain mad1, stronger effect = lower value 1 | S. cerevisiae deletion strains, locus YGL167C, strain pmr1, stronger effect = lower value 0.998 | S. cerevisiae deletion strains, locus YGL173C, strain kem1, stronger effect = lower value 0.991 | S. cerevisiae deletion strains, locus YGL227W, strain vid30, stronger effect = lower value 0.99 | S. cerevisiae deletion strains, locus YGL240W, strain doc1, stronger effect = lower value 0.998 | S. cerevisiae deletion strains, locus YGL248W, strain PDE1, stronger effect = lower value 1.03 | S. cerevisiae deletion strains, locus YGL253W, strain hxk2, stronger effect = lower value 0.984 | S. cerevisiae deletion strains, locus YGR078C, strain PAC10, stronger effect = lower value 1.02 | S. cerevisiae deletion strains, locus YGR135W, strain pre9, stronger effect = lower value 0.964 | S. cerevisiae deletion strains, locus YGR252W, strain gcn5, stronger effect = lower value 0.996 | S. cerevisiae deletion strains, locus YHR013C, strain ard1, stronger effect = lower value 0.964 | S. cerevisiae deletion strains, locus YHR027C, strain rpn1, stronger effect = lower value 0.995 | S. cerevisiae deletion strains, locus YHR030C, strain SLT2, stronger effect = lower value 1.01 | S. cerevisiae deletion strains, locus YHR079C, strain IRE1 (second series), stronger effect = lower value 0.987 | S. cerevisiae deletion strains, locus YHR094C, strain hxt1, stronger effect = lower value 0.987 | S. cerevisiae deletion strains, locus YHR129C, strain ARP1, stronger effect = lower value 1 | S. cerevisiae deletion strains, locus YHR142W, strain chs7, stronger effect = lower value 0.983 | S. cerevisiae deletion strains, locus YHR200W, strain rpn10, stronger effect = lower value 0.986 | S. cerevisiae deletion strains, locus YIL066C, strain RNR3, stronger effect = lower value 1.02 | S. cerevisiae deletion strains, locus YIL073C, strain SPO22, stronger effect = lower value 1.06 | S. cerevisiae deletion strains, locus YIL125W, strain kgd1, stronger effect = lower value 0.976 | S. cerevisiae deletion strains, locus YIR030C, strain dcg1, stronger effect = lower value 0.978 | S. cerevisiae deletion strains, locus YJL092W, strain hpr5, stronger effect = lower value 0.998 | S. cerevisiae deletion strains, locus YJL095W, strain BCK1 (second series), stronger effect = lower value 0.985 | S. cerevisiae deletion strains, locus YJL095W, strain BCK1, stronger effect = lower value 1.05 | S. cerevisiae deletion strains, locus YJL115W, strain asf1, stronger effect = lower value 0.975 | S. cerevisiae deletion strains, locus YJL129C, strain trk1, stronger effect = lower value 0.988 | S. cerevisiae deletion strains, locus YJL134W, strain LCB3, stronger effect = lower value 1 | S. cerevisiae deletion strains, locus YJL154C, strain vps35, stronger effect = lower value 0.986 | S. cerevisiae deletion strains, locus YJL164C, strain tpk1, stronger effect = lower value 0.986 | S. cerevisiae deletion strains, locus YJL166W, strain qcr8, stronger effect = lower value 0.993 | S. cerevisiae deletion strains, locus YJL168C, strain set2, stronger effect = lower value 0.98 | S. cerevisiae deletion strains, locus YJL187C, strain SWE1 (second series), stronger effect = lower value 1.02 | S. cerevisiae deletion strains, locus YJL187C, strain SWE1, stronger effect = lower value 1 | S. cerevisiae deletion strains, locus YJR043C, strain POL32, stronger effect = lower value 1.07 | S. cerevisiae deletion strains, locus YKL009W, strain mrt4, stronger effect = lower value 1.01 | S. cerevisiae deletion strains, locus YKL068W, stronger effect = lower value 0.995 | S. cerevisiae deletion strains, locus YKL085W, strain MDH1 (second series), stronger effect = lower value 0.992 | S. cerevisiae deletion strains, locus YKL085W, strain MDH1, stronger effect = lower value 0.992 | S. cerevisiae deletion strains, locus YKL160W, strain elf1, stronger effect = lower value 0.997 | S. cerevisiae deletion strains, locus YKR001C, strain vps1, stronger effect = lower value 1.04 | S. cerevisiae deletion strains, locus YKR026C, strain gcn3, stronger effect = lower value 0.999 | S. cerevisiae deletion strains, locus YKR091W, strain srl3, stronger effect = lower value 0.991 | S. cerevisiae deletion strains, locus YLL001W, strain dnm1, stronger effect = lower value 0.989 | S. cerevisiae deletion strains, locus YLL026W, stronger effect = lower value 0.994 | S. cerevisiae deletion strains, locus YLL041C, strain sdh2, stronger effect = lower value 0.995 | S. cerevisiae deletion strains, locus YLR027C, strain aat2, stronger effect = lower value 0.995 | S. cerevisiae deletion strains, locus YLR039C, strain RIC1, stronger effect = lower value 1.2 | S. cerevisiae deletion strains, locus YLR058C, strain SHM2, stronger effect = lower value 1.02 | S. cerevisiae deletion strains, locus YLR102C, strain apc9, stronger effect = lower value 0.975 | S. cerevisiae deletion strains, locus YLR221C, strain rsa3, stronger effect = lower value 0.999 | S. cerevisiae deletion strains, locus YLR258W, strain gsy2, stronger effect = lower value 0.994 | S. cerevisiae deletion strains, locus YLR262C, strain YPT6 (second series), stronger effect = lower value 1.01 | S. cerevisiae deletion strains, locus YLR268W, strain sec22, stronger effect = lower value 1.04 | S. cerevisiae deletion strains, locus YLR320W, strain mms22, stronger effect = lower value 0.992 | S. cerevisiae deletion strains, locus YLR330W, strain CHS5, stronger effect = lower value 1 | S. cerevisiae deletion strains, locus YLR342W, strain FKS1, stronger effect = lower value 0.987 | S. cerevisiae deletion strains, locus YLR357W, strain rsc2, stronger effect = lower value 0.982 | S. cerevisiae deletion strains, locus YLR370C, strain arc18, stronger effect = lower value 0.99 | S. cerevisiae deletion strains, locus YLR371W, strain rom2, stronger effect = lower value 0.989 | S. cerevisiae deletion strains, locus YLR384C, strain iki3, stronger effect = lower value 1 | S. cerevisiae deletion strains, locus YLR418C, strain cdc73, stronger effect = lower value 1.01 | S. cerevisiae deletion strains, locus YML016C, strain PPZ1, stronger effect = lower value 1.01 | S. cerevisiae deletion strains, locus YML032C, strain rad52, stronger effect = lower value 0.993 | S. cerevisiae deletion strains, locus YML120C, strain ndi1, stronger effect = lower value 0.985 | S. cerevisiae deletion strains, locus YML124C, strain tub3, stronger effect = lower value 0.99 | S. cerevisiae deletion strains, locus YMR058W, strain fet3, stronger effect = lower value 0.994 | S. cerevisiae deletion strains, locus YMR078C, strain ctf18, stronger effect = lower value 0.981 | S. cerevisiae deletion strains, locus YMR125W, strain sto1, stronger effect = lower value 0.975 | S. cerevisiae deletion strains, locus YMR129W, stronger effect = lower value 0.991 | S. cerevisiae deletion strains, locus YMR205C, strain PFK2, stronger effect = lower value 0.985 | S. cerevisiae deletion strains, locus YMR223W, strain ubp8, stronger effect = lower value 0.993 | S. cerevisiae deletion strains, locus YMR231W, strain pep5, stronger effect = lower value 1 | S. cerevisiae deletion strains, locus YMR307W, strain GAS1, stronger effect = lower value 1.09 | S. cerevisiae deletion strains, locus YNL067W, strain RPL9B, stronger effect = lower value 1.01 | S. cerevisiae deletion strains, locus YNL071W, strain lat1, stronger effect = lower value 0.99 | S. cerevisiae deletion strains, locus YNL128W, strain TEP1, stronger effect = lower value 1 | S. cerevisiae deletion strains, locus YNL209W, strain ssb2, stronger effect = lower value 0.998 | S. cerevisiae deletion strains, locus YNL233W, strain BNI4, stronger effect = lower value 1.03 | S. cerevisiae deletion strains, locus YNL248C, strain rpa49, stronger effect = lower value 1.01 | S. cerevisiae deletion strains, locus YNL250W, strain rad50, stronger effect = lower value 0.978 | S. cerevisiae deletion strains, locus YNL271C, strain bni1, stronger effect = lower value 0.998 | S. cerevisiae deletion strains, locus YNL298W, strain CLA4, stronger effect = lower value 0.987 | S. cerevisiae deletion strains, locus YNL307C, strain MCK1, stronger effect = lower value 0.977 | S. cerevisiae deletion strains, locus YNL322C, strain KRE1 (second series), stronger effect = lower value 0.993 | S. cerevisiae deletion strains, locus YNR049C, strain mso1, stronger effect = lower value 0.975 | S. cerevisiae deletion strains, locus YNR052C, strain pop2, stronger effect = lower value 0.962 | S. cerevisiae deletion strains, locus YOL006C, strain TOP1, stronger effect = lower value 1.27 | S. cerevisiae deletion strains, locus YOL012C, strain htz1 1.05 | S. cerevisiae deletion strains, locus YOL147C, strain pex11, stronger effect = lower value 0.997 | S. cerevisiae deletion strains, locus YOR001W, strain rrp6, stronger effect = lower value 0.997 | S. cerevisiae deletion strains, locus YOR061W, strain CKA2, stronger effect = lower value 0.997 | S. cerevisiae deletion strains, locus YOR069W, strain VPS5, stronger effect = lower value 1.01 | S. cerevisiae deletion strains, locus YOR070C, strain gyp1, stronger effect = lower value 0.99 | S. cerevisiae deletion strains, locus YOR080W, strain dia2, stronger effect = lower value 0.985 | S. cerevisiae deletion strains, locus YOR083W, strain WHI5, stronger effect = lower value 0.995 | S. cerevisiae deletion strains, locus YOR106W, strain vam3, stronger effect = lower value 0.989 | S. cerevisiae deletion strains, locus YOR136W, strain idh2, stronger effect = lower value 0.973 | S. cerevisiae deletion strains, locus YOR144C, strain elg1, stronger effect = lower value 0.975 | S. cerevisiae deletion strains, locus YOR184W, strain ser1, stronger effect = lower value 1.06 | S. cerevisiae deletion strains, locus YOR265W, strain rbl2, stronger effect = lower value 0.983 | S. cerevisiae deletion strains, locus YOR270C, strain vph1, stronger effect = lower value 0.981 | S. cerevisiae deletion strains, locus YOR290C, strain snf2, stronger effect = lower value 0.978 | S. cerevisiae deletion strains, locus YOR316C, strain cot1, stronger effect = lower value 0.987 | S. cerevisiae deletion strains, locus YPL051W, strain arl3, stronger effect = lower value 0.995 | S. cerevisiae deletion strains, locus YPL078C, strain atp4, stronger effect = lower value 0.993 | S. cerevisiae deletion strains, locus YPL106C, strain sse1, stronger effect = lower value 1.01 | S. cerevisiae deletion strains, locus YPL240C, strain hsp82, stronger effect = lower value 0.996 | S. cerevisiae deletion strains, locus YPR119W, strain clb2, stronger effect = lower value 0.989 | S. cerevisiae deletion strains, locus YPR141C, strain kar3, stronger effect = lower value 0.997 | S. cerevisiae deletion strains, locus YPR163C, strain tif3, stronger effect = lower value 0.998 | S. cerevisiae deletion strains, locus YPR167C, strain met16, stronger effect = lower value 0.962 | S. cerevisiae deletion strains, strain wtn01, stronger effect = lower value 1.03 | S. cerevisiae strains, strain wild type, stronger effect = lower value 1.04
